Data on 15 compounds can be found in PubChem BioAssay (NCATS).

Molecules are shown by their SMILES. Records with an inconclusive call do not appear. A call without a number means that no potency is given here. Activity calls are given as the source filed them. The call rests on the fitted dose curve; in most records, active means well fitted inhibition curve with a large enough effect; inconclusive means small, poorly fitted or top-dose-only effect; inactive means no such curve, though single readings can be large or run the other way.

Test [1] can be described thus: qHTS assay for measurement of the activity of small molecule inhibitors on Zika virus induced Caspase-3 activity in human iPSC derived neural progenitor cells (hNPCs) (AID 1224857). Further: nearly all actives have a fitted effect of over 65% in size. The procedure, abridged:
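After overnight (16–20 h) culture at 350 cells/well, hNPCs get compound, then ZIKV 2 FFU/cell one hour later. Six hours on, Caspase-Glo 3/7 is added and luminescence measured.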

A short description of test [2]: qHTS assay for measurement of the activity of small molecule inhibitors on Zika virus induced Caspase-3 activity in human astrocytoma cells (AID 1224859). The procedure, abridged: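 Inhibition of Zika-induced caspase-3/7 activity: SNB-19 cells, 1 h compound pretreatment, ZIKV 2 FFU/cell for 6 h at 37 C, Caspase-Glo luminescence read-out.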

With `COc1ccc2nc(SCc3ncc(C)c(OC)c3C)[nH]c2c1`, the Potency result in test [1] was “inactive”. Moreover, the compound was classed as inactive in test [2].
As for `CC(CC(C#N)(c1ccccc1)C(C)C)N(C)C` (stereo not given), in test [1], the Potency result was “inactive”. Further, the compound was called inactive in test [2].
Turning to `O=[N+]([O-])c1cncn1CCN1CCOCC1`, the Potency entry in test [1] is “inactive”. The call in test [2] was inactive.
As to `C[C@@H]1CCC[C@H](C)N1CCCC(O)(c1ccccc1)c1ccccn1` (stereo not given in full), in test [1], the Potency entry was “inactive”. The call in test [2] was inactive.
As to `COC(=O)c1cc(Cl)ccc1OC`, in test [1], the Potency entry is “inactive”. Moreover, in test [2], the outcome was inactive.
For `CC(C)NCCCC1(C(N)=O)c2ccccc2-c2ccccc21`, the Potency result in test [1] was “inactive”. The call in test [2] was inactive.
On to `Cc1c(C)c2c(c(C)c1OC(=O)CCC(=O)OCCO)CC[C@@](C)(CCC[C@H](C)CCC[C@H](C)CCCC(C)C)O2`, for which the Potency entry in test [1] was “inactive”. Further, in test [2], the call was inactive.
With `O=c1[nH]c(=O)n([C@H]2O[C@H](CO)[C@@H](O)[C@@H]2O)cc1/C=C\Br`, the Potency entry in test [1] was “inactive”. Also, in test [2], the compound was called inactive.
Turning to `CC(=O)[C@@]1(O)CC[C@H]2[C@@H]3C[C@H](C)C4=CC(=O)CC[C@]4(C)[C@H]3CC[C@@]21C`, the Potency entry in test [1] was “inactive”. The compound was called inactive in test [2].
For `Nc1nc(=O)n([C@@H]2O[C@H](CO)[C@@H](O)[C@@H]2F)cc1I`, the Potency entry in test [1] was “inactive”. For the same compound, the call in test [2] was inactive.
For `CN1CC[C@H](c2c(O)cc(O)c3c(=O)cc(-c4ccccc4Cl)oc23)[C@H](O)C1`, the Potency result in test [1] is “inactive”. Further, in test [2], the compound was called inactive.
For the compound `NS(=O)(=O)c1cc2c(cc1Cl)CN(C1CCCCC1)C2=O`, in test [1], the Potency entry was “inactive”. Moreover, the call in test [2] was inactive.
In the case of `COc1ccc(OC(=O)N(CC(=O)O)Cc2ccc(OCCc3nc(-c4ccccc4)oc3C)cc2)cc1`, the Potency result in test [1] was “inactive”. In test [2], the outcome was inactive.
Turning to `CCOC(=O)N1CCC(n2c(=O)[nH]c3cc(Cl)ccc32)CC1`, in test [1], the Potency entry is “inactive”. In test [2], the compound was called inactive.
With `N#CC1(c2ccc(F)cc2)CCC(=O)CC1`, the Potency entry in test [1] was “inactive”. Besides, in test [2], the result was inactive.
